Measurements from the supplement of paper PMC10681739.

Target: T1, ETS1 (UniProt P14921)
T1 sequence: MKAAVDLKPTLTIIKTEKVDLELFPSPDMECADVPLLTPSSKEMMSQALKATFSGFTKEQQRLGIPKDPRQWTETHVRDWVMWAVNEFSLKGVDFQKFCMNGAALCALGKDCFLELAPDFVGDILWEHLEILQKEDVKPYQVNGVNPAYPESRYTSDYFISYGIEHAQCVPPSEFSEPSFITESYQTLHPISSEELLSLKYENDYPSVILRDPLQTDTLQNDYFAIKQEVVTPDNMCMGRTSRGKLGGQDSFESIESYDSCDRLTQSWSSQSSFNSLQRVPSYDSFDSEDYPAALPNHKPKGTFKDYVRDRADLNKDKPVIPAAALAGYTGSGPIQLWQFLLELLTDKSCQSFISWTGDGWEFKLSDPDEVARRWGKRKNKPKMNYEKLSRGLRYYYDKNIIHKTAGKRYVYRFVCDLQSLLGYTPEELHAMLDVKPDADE
Test: ETS1 binding intensity (PBM fluorescence), ETS1 alone (arbitrary fluorescence units); higher = stronger binding
Conditions: ETS1 concentration 1 nM; RUNX1 concentration 0 nM

Row | Sequence | ETS1 binding intensity
1 | CATCCAGGACGGAAACAGCATCCCCACCGCGGGAGC | 775
2 | TCTCCTTTCAGGAAGCTGCACCCAAACCACCCTCAG | 606
3 | CCCACTCCACTTCCGCCACCGCCGCAGCCGCCGCTG | 1430
4 | ACAGGAAGTGTCTCTATAGAAACCAAACCACAGAAA | 1270
5 | AGGCTTCCTGTTTTATCTCGTGTGTGTGGTGCACCA | 547
6 | CAGTGGCAGGAAGAGGTCAGAAACCACTCGTGGTGG | 718
7 | AAAGCAAACAGGAAGTGCTGTGGTAACAAGGCCCCA | 6830
8 | TGGGGCTCTTCCTGCTTATGTGACCACAGCACCTTG | 402
9 | ACAGATAGTGATATCCTGTGGTCAATTCCCTCCCCT | 949
10 | CGAGCTCGGTGTTCCGCTTTTTGTGGGCCGGGTGGG | 467
11 | TACCCAGAAAGGAAGTGGAACCTGCGGTGAGGCCCC | 1130
12 | TCCCCTTTCCGGGAAGGGTTGGGGATCTGACCACGT | 437
13 | AGGTACCAGGCCCGGAAACCACGGAAAGGGGAACTT | 3050
14 | CTGCTAGCGGAAGCAGCCAAGCCCACAGGCTCCAGG | 942
15 | GGCTCGGCAAACATCCGGCTCCGCGGTGGAACGGGA | 1430
16 | TCACATCCTGTAATGGTTTGCGCATACCACAGTTCT | 455
17 | AACAAACCGGATGGGGTTGCCACCCGCAATCTTGTC | 2030
18 | TCCCCGGCAGCTTCCTCGCCCCGACCGCAGTGTTCC | 368
19 | GACCAGGAAACGGGGCGTGGCGGCCGCCGTGGTTAC | 449
20 | CCATCCAGGAAGCTTATGGTGCGACCGCAGTGTGCC | 508

Row | Sequence | ETS1 binding intensity
21 | AACAAACCGGATGGGGTTCCCACCCGCAATCTTGTC | 1700
22 | GTAGAGACAGGAAATTATGTTGGTTTTCTTGCAGAA | 3530
23 | CTGCTGCTTTTAGGATGTGGTTTTATTATTGTCGGG | 670
24 | AACACCACTTCCTACTGTGAAACCACACTGTATTTG | 456
25 | AGAACCACTTCCTCTCAGTAAACCACAGAGACTGTA | 592
26 | TGCTTCCCGTCCGTGTCGCGGCCCTGCGGTTGGCGG | 324
27 | AGGACCGGAAGTGCCCGAGGGCGGCCGCAGAACGGT | 8870
28 | ATACTGAGTCATTTCCTGTGGTGTTATTGTGTTGTA | 1760
29 | GAGACTTTCGCTTCCGGCTGCCGCAGGCGCTTCGCT | 1830
30 | ACTGAAAACAGCACAGGATGTGGTCTGCCAGGTGCC | 4270
31 | GTTGGGCTTTGAGGATGTGGGTTCTAGAAGTTTACA | 928
32 | CAAAAGTGCTTCCTCTCGAGGGGTTGTGGTTCTTAC | 396
33 | CCATTCACGGGCTTCCGCGGTGTCCCCACCCCCTAA | 724
34 | TTTCTCTTCCTGTTTCCACCCTGACCACAGCCAGCT | 476
35 | GCGAGACGCGGAAGAGGCTTGCGGTTGACCAAAGAA | 407
36 | TGAGCAAGTTCCTTCCTGTCTGTGGTCCAGGGTTTA | 757
37 | CAGTGGCTAAGGATCCGGTGTTGCGGTGATACATGA | 430
38 | CCTCCCGACCGGAAGCCCCGCCACAGAGCGGGTTGT | 6240
39 | GGAGCGCGCCGGAAACGCGCGGCTGCGGCCCGGGAG | 4280
40 | CCCCCTGAACATCCGGGGCCTTTTAACCGCCCACGG | 1290
